# According to PubChem BioAssay (NCATS):
# “And” between values parts separate entries of the source, which are not always exact repeats. Equal values may be shown once. Results filed as inconclusive are left out. Where a call stands in place of a potency, no number is given. The source made the active and inactive calls. Unless noted, calls come from the whole dose curve; as a rule, active = well fitted curve in the direction sought with a large enough effect; inconclusive = small, poorly fitted or top-dose-only effect, or another doubt; inactive = no such curve, though single readings can be large; an effect the other way counts as inactive or inconclusive.
# Biological target: Cytochrome P450 1A2 (Homo sapiens) (UniProt P05177)
# Sequence (P05177 whole entry, looked up): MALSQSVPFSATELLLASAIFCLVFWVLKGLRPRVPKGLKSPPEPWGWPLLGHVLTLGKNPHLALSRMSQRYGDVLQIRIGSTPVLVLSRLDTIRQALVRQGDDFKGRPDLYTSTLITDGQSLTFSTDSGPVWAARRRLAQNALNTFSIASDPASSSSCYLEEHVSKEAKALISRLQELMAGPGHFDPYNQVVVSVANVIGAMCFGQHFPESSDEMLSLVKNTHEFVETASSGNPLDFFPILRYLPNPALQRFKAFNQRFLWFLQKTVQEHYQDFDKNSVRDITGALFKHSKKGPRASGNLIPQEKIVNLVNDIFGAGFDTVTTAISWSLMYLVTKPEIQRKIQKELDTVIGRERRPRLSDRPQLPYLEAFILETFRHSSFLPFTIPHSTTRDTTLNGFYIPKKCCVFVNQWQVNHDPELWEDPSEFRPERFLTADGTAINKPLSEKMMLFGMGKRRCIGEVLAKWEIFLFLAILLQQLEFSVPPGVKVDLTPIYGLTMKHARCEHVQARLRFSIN
# Assay: p450-cyp1a2 (AID 410; calls by dose curve; note: potency is the fitted concentration of half-maximal effect)
# Conditions: recombinant CYP1A2, luciferin-ME demethylation, luminescence; series mostly up to 57 µM
# Method in brief: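 Luminescent readout of luciferin formed from Luciferin-ME by human CYP1A2; data normalized against complete inhibition by 57 uM furafylline. Enzyme 20nM, substrate 100uM at Km, 100mM KPO4 buffer, 60 min reaction at room temperature.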
row,SMILES,Potency
1,COc1ccc(/C=C\C(=O)Nc2ccccc2C(=O)O)cc1OC,inactive
2,N[C@@H](Cc1cc(CP(=O)(O)O)cc(-c2ccccc2Cl)c1)C(=O)O,inactive
3,CCOC(=O)c1c(C)[nH]c2ccc3c(c12)CN1CCc2cc(OC)ccc2[C@@H]1O3,0.158 µM (active)

# Biological target: Glucocorticoid receptor (Homo sapiens) (UniProt P04150)
# Sequence (P04150 whole entry, looked up): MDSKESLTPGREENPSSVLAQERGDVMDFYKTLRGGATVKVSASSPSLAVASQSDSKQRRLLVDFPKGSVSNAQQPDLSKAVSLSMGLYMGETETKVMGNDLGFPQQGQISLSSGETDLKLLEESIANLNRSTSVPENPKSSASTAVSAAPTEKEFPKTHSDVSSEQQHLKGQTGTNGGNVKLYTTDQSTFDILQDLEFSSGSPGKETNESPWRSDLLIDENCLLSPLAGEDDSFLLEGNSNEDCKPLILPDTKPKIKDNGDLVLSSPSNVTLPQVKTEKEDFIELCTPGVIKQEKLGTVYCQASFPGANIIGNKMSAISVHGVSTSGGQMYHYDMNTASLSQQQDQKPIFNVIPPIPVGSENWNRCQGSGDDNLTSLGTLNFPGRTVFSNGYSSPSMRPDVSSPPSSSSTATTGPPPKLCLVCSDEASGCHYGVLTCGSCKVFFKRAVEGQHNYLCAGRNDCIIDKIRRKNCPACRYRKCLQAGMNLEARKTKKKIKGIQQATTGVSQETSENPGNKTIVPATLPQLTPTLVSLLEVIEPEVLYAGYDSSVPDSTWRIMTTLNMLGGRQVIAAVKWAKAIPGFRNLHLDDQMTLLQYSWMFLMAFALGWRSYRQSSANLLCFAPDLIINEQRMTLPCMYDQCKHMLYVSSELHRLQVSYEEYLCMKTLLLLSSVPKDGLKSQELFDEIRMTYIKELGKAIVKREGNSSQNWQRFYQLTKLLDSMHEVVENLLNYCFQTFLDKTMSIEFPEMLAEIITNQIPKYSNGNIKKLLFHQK
# Assay: GR-GFP Redistribution (AID 450;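 active = compounds whose dose series gives a full or clear partial fitted curve of increased nuclear translocation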; note: potency is the fitted concentration of half-maximal effect)
# Conditions: U2OS GR-GFP nuclear translocation, laser cytometry, 2 h
row,SMILES,Potency
1,COc1ccc(/C=C\C(=O)Nc2ccccc2C(=O)O)cc1OC,> 46 µM (inactive)
2,O=S(=O)(c1cccc2cnccc12)N1CCNCC1,> 46 µM (inactive)
3,N[C@@H](Cc1cc(CP(=O)(O)O)cc(-c2ccccc2Cl)c1)C(=O)O,> 46 µM (inactive)
4,CN(C)C/C=C(\c1ccc(Br)cc1)c1cccnc1,> 46 µM (inactive) and > 20.6 µM (inactive)
5,CCOC(=O)c1c(C)[nH]c2ccc3c(c12)CN1CCc2cc(OC)ccc2[C@@H]1O3,> 46 µM (inactive)

# Biological target: Glucocorticoid receptor (Homo sapiens) (UniProt P04150)
# Assay: GR-EFC Redistribution (AID 451; calls by dose curve; note: potency is the fitted concentration of half-maximal effect)
# Conditions: CHO-K1 GR-EFC translocation, beta-gal luminescence, 2 h
# Method in brief: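 CHO-K1 cells stably expressing nuclear-localized β-gal enzyme acceptor and GR fused C-terminally to the enzyme donor fragment; ligand-driven nuclear translocation restores β-gal by complementation. Compounds titrated up to 46 uM final, 2 h at 37 °C; luminescence read.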
row,SMILES,Potency
1,COc1ccc(/C=C\C(=O)Nc2ccccc2C(=O)O)cc1OC,> 46 µM (inactive)
2,O=S(=O)(c1cccc2cnccc12)N1CCNCC1,> 46 µM (inactive)
3,N[C@@H](Cc1cc(CP(=O)(O)O)cc(-c2ccccc2Cl)c1)C(=O)O,> 46 µM (inactive)
4,CN(C)C/C=C(\c1ccc(Br)cc1)c1cccnc1,> 46 µM (inactive) and > 20.6 µM (inactive) and > 9.22 µM (inactive)
5,CCOC(=O)c1c(C)[nH]c2ccc3c(c12)CN1CCc2cc(OC)ccc2[C@@H]1O3,> 46 µM (inactive)

# Biological target: Mitogen-activated protein kinase 10 (Mus musculus) (UniProt Q61831)
# Assay: JNK3 AlphaScreen Assay (AID 530; active = well fitted curve in either direction with a large enough effect, not every such curve was filed as active;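 note: kinase came from lysate of stimulated human HepG2 cells; signal reports phosphorylation of biotinylated GST-cJun 1-79 at Ser73 with 10 µM ATP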)
# Conditions: JNK3 lysate, c-Jun phosphorylation; series mostly up to 57.1 µM
# Method in brief: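 Inhibitors reduce antibody binding to phosphorylated biotin-cJun, lowering AlphaScreen luminescence. Lysates from HepG2 cells pre-activated by IL-1beta plus TNF-alpha supplied JNK3; compounds were titrated.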
row,SMILES,Potency
1,COc1ccc(/C=C\C(=O)Nc2ccccc2C(=O)O)cc1OC,inactive
2,O=S(=O)(c1cccc2cnccc12)N1CCNCC1,inactive
3,N[C@@H](Cc1cc(CP(=O)(O)O)cc(-c2ccccc2Cl)c1)C(=O)O,inactive
4,CN(C)C/C=C(\c1ccc(Br)cc1)c1cccnc1,inactive
5,CCOC(=O)c1c(C)[nH]c2ccc3c(c12)CN1CCc2cc(OC)ccc2[C@@H]1O3,inactive

# Biological target: 3',5'-cyclic-AMP phosphodiesterase 4B (Homo sapiens) (UniProt Q07343)
# Sequence (Q07343 whole entry, looked up): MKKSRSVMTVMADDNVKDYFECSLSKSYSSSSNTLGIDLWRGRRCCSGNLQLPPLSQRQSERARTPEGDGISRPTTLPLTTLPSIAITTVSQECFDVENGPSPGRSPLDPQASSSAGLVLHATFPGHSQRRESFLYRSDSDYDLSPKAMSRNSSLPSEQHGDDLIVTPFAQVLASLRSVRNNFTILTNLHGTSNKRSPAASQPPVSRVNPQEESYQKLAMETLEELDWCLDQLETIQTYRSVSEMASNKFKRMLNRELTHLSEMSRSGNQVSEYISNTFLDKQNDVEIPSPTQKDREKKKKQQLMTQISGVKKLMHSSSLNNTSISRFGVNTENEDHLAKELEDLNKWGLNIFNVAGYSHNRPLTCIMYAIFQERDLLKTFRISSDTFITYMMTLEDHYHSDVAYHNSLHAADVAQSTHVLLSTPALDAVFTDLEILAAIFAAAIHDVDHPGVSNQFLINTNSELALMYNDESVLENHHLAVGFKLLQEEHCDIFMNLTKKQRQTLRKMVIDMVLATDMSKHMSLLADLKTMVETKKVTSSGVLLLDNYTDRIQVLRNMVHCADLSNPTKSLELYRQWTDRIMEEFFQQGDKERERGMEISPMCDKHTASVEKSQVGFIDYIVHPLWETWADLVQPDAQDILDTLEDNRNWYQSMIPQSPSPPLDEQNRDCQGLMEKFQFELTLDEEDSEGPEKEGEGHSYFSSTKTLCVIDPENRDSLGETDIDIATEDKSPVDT
# Assay: qHTS Assay for Inhibitors of PDE-IV (AID 607; active = well fitted activation curve with a large enough effect in the main read-out, with a control signal flat, not every such curve was filed as active)
# Conditions: HEK293 ACTOne CNG channel cells, membrane potential fluorescence; series mostly up to 22.9 µM
# Method in brief: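 ACTOne HEK293 cells carry a modified cAMP-gated CNG channel and express endogenous PDE4; plated 1000 cells/well, compounds up to 22.9 uM final. Membrane-potential dye fluorescence (ex 535/em 590) was read; parental cells received 10 uM forskolin + 100 uM RO 20-1724.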
row,SMILES,Potency
1,COc1ccc(/C=C\C(=O)Nc2ccccc2C(=O)O)cc1OC,inactive
2,N[C@@H](Cc1cc(CP(=O)(O)O)cc(-c2ccccc2Cl)c1)C(=O)O,inactive
3,CN(C)C/C=C(\c1ccc(Br)cc1)c1cccnc1,inactive

# Biological target: Cytochrome P450 3A4 (Homo sapiens) (UniProt P08684)
# Sequence (P08684 whole entry, looked up): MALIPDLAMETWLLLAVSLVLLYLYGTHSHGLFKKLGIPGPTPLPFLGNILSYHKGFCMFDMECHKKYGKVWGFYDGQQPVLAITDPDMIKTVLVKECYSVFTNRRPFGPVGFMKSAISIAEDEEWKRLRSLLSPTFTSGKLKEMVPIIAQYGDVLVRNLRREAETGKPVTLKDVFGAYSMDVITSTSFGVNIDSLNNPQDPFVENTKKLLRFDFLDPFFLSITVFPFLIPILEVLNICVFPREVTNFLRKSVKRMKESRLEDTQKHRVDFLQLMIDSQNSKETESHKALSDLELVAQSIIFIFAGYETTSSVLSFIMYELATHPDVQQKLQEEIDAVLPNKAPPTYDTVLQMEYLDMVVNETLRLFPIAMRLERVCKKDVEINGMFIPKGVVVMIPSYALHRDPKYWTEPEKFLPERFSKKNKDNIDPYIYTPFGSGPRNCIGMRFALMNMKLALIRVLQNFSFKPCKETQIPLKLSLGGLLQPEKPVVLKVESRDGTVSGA
# Assay: qHTS Assay for Activators of Cytochrome P450 3A4 (AID 885); note: nearly all actives have a fitted effect of over 65% in size
# Conditions: recombinant CYP3A4, Luciferin-PPXE luminescence, 60 min; series mostly up to 57.1 µM
# Method in brief: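 20nM CYP3A4 + 25uM Luciferin-PPXE (=KM), 200mM KPO4; cpd 10 min RT; NADPH regen, 60 min RT; stop w/ detection buffer, 20 min; luminescence. Normalized to 57 uM ketoconazole.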
row,SMILES,Potency
1,COc1ccc(/C=C\C(=O)Nc2ccccc2C(=O)O)cc1OC,inactive
2,COc1cccc(CCc2ccccc2OCC[C@@H]2C[C@@H](O)CN2C)c1,inactive
3,O=S(=O)(c1cccc2cnccc12)N1CCNCC1,inactive
4,CCOC(=O)c1c(C)[nH]c2ccc3c(c12)CN1CCc2cc(OC)ccc2[C@@H]1O3,inactive

# Biological target: Ubiquitin carboxyl-terminal hydrolase 1 (Homo sapiens) (UniProt O94782)
# Sequence (O94782 whole entry, looked up): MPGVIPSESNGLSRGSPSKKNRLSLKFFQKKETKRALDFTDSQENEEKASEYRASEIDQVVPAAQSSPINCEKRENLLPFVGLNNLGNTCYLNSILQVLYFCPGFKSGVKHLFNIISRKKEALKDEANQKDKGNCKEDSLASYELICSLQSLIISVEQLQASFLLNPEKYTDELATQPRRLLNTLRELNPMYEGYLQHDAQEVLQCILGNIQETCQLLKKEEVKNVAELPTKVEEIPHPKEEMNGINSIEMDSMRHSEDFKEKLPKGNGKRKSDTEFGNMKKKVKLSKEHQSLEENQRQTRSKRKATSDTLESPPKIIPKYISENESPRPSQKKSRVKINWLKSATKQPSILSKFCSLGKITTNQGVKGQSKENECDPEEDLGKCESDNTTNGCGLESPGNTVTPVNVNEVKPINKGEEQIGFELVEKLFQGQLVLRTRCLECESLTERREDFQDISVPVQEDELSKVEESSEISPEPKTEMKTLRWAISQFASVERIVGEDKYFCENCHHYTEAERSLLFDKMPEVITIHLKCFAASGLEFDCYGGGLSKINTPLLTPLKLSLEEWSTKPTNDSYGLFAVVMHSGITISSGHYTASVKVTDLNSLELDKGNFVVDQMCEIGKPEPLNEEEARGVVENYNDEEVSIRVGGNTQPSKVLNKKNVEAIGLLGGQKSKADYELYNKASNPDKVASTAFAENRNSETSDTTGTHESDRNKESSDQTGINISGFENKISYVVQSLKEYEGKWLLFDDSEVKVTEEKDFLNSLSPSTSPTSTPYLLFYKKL
# Assay: Inhibitors of USP1/UAF1: Pilot qHTS (AID 504865);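 note: rhodamine fluorescence freed from ubiquitin-rhodamine substrate followed over time; top concentration of the series differs between compounds; nearly all actives have a fitted effect of over 35% in size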
# Conditions: purified USP1/UAF1, Ub-rhodamine cleavage fluorescence; series mostly up to 114 µM
# Method in brief: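 USP1/UAF1 complex at 1 nM preincubated 15 min at room temperature with compound, then Ub-Rho substrate added at 150 nM final. Fluorescence (480/540 nm) read kinetically in 50 mM HEPES pH 7.8, 0.5 mM EDTA, 1 mM TCEP, 0.1 mg/ml BSA, 0.01% Tween-20.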
row,SMILES,Potency
1,O=S(=O)(c1cccc2cnccc12)N1CCNCC1,inactive
2,N[C@@H](Cc1cc(CP(=O)(O)O)cc(-c2ccccc2Cl)c1)C(=O)O,inactive
3,CN(C)C/C=C(\c1ccc(Br)cc1)c1cccnc1,inactive
4,CCOC(=O)c1c(C)[nH]c2ccc3c(c12)CN1CCc2cc(OC)ccc2[C@@H]1O3,inactive

# Biological target: DNA dC->dU-editing enzyme APOBEC-3G (Homo sapiens) (UniProt Q9HC16)
# Sequence (Q9HC16 whole entry, looked up): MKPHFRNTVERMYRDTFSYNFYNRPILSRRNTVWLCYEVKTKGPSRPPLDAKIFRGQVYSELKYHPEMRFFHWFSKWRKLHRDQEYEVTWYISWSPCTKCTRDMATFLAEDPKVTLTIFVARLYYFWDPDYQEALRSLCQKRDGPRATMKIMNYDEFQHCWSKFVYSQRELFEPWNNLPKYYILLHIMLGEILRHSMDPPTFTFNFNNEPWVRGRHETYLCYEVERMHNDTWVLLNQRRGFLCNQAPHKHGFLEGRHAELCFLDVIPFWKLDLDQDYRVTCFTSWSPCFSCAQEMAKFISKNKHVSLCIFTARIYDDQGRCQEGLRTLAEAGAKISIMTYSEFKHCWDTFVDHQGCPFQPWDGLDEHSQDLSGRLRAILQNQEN
# Assay: qHTS for inhibitors of Vif-A3G interactions: Validation (AID 588379)
# Conditions: Vif-A3G protein interaction assay; series mostly up to 46.1 µM
# Method in brief: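 HeLa cells stably expressing Vif and A3G-eYFP, 700 cells/well, incubated overnight at 37 deg C, then exposed to compound overnight at 37 deg C. Inhibition of Vif-mediated degradation read as increased yellow fluorescence (Ex 488/Em 500-530) by laser-scanning cytometry.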
row,SMILES,Potency
1,COc1ccc(/C=C\C(=O)Nc2ccccc2C(=O)O)cc1OC,inactive
2,O=S(=O)(c1cccc2cnccc12)N1CCNCC1,inactive
3,N[C@@H](Cc1cc(CP(=O)(O)O)cc(-c2ccccc2Cl)c1)C(=O)O,inactive
4,CN(C)C/C=C(\c1ccc(Br)cc1)c1cccnc1,inactive
5,CCOC(=O)c1c(C)[nH]c2ccc3c(c12)CN1CCc2cc(OC)ccc2[C@@H]1O3,inactive

# System: Zika virus NS2B-NS3 protease
# Assay: Primary screen GU AMC qHTS for Zika virus inhibitors (AID 1347154); note: nearly all actives have a fitted effect of over 70% in size
# Conditions: Zika NS2B-NS3 unlinked protease, AMC fluorogenic substrate; series mostly up to 54.1 µM
# Method in brief: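 Unlinked Zika NS2B hydrophilic domain/NS3 protease domain noncovalent complex (25 nM final) in 10 mM Tris-HCl pH 8.0, 0.01% Tween 20, with AMC peptide substrate. Fluorescence (ex 340, em 450 nm) change over 15 min, room temperature; percent inhibition fitted to 4-parameter Hill equation.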
SMILES,Potency,"activity change, negative = inhibition"
NC1=NC2C(N=C(Br)N2[C@@H]2O[C@H]3COP(=O)(O)O[C@@H]3[C@@H]2O)C(=O)N1 (stereo partly drawn),inactive,
CCCCC/C=C\C/C=C\CCCCCCCC(=O)NCC(=O)O,,18.9% [at 6.83 µM] (inactive)
Nc1ccccc1C(=O)C[C@H](N)C(=O)O,inactive,
Cc1cc(C)c(N(Cc2ccccc2)S(=O)(=O)c2ccc(OCCNC(=O)c3cc4ccccc4o3)cc2)c(C(=O)NO)c1,inactive,
CCCCC[C@H](O)CC[C@H]1[C@H](O)CC(=O)[C@@H]1CCCCCCC(=O)O,,15.4% [at 6.83 µM] (inactive)
CC[C@@H](C)[C@@H](CO[C@@H](Cc1ccccc1)C(=O)N[C@@H](CCS(C)(=O)=O)C(=O)OC(C)C)NC[C@@H](N)CS,inactive,
COc1ccc(/C=C\C(=O)Nc2ccccc2C(=O)O)cc1OC,inactive,
[C-]#[N+]c1cc(-c2ccncc2)c(C)[nH]c1=O,inactive,
CC(C)n1nnc2cc(C(=O)O)ccc21,inactive,
CO[C@H]1C[C@@H]2CC[C@@H](C)[C@@](O)(O2)C(=O)C(=O)N2CCCC[C@H]2C(=O)OC([C@H](C)C[C@@H]2CC[C@@H](O)[C@H](OC)C2)CC(=O)[C@H](C)/C=C(\C)[C@@H](O)[C@@H](OC)C(=O)[C@H](C)C[C@H](C)/C=C/C=C/C=C/1C (stereo partly drawn),inactive,
CCCCC[C@H](O)/C=C/[C@@H]1[C@@H](CC(=O)CCCCC(=O)O)[C@@H](O)C[C@H]1O,,7.57% [at 6.83 µM] (inactive)
CCCCC/C=C\C\C=C/C=C/C=C/[C@@H](SC[C@H](NC(=O)CC[C@H](N)C(=O)O)C(=O)NCC(=O)O)[C@@H](O)CCCC(=O)O,,8.51% [at 0.59 µM] (inactive)
CCC(N)(C(=O)O)c1ccc(C(=O)O)cc1 (stereo not drawn),inactive,
NC(=O)N/N=C/c1ccc(Oc2ccc(F)cc2)cc1,inactive,
c1ccc(Oc2nc(NC3CCCCC3)c3[nH]cnc3n2)cc1,inactive,
CCCCc1nc2ccn(CC(=O)N(C)C)c(=O)c2n1Cc1ccc(-c2ccccc2-c2nn[nH]n2)cc1,inactive,
C=C1CC2COC(=O)C2(Cc2ccc3ccccc3c2)C1 (stereo not drawn),inactive,
N[C@H](C(=O)O)C1C(C(=O)O)C1C(=O)O (stereo partly drawn),inactive,
N=C(CC(O)COc1ccccc1-c1ccccc1)N1CCCCC1 (stereo not drawn),inactive,
CCCCC/C=C\C=C\[C@H](O)CCCCCCCC(=O)O,,19.3% [at 0.59 µM] (inactive)

SMILES,Potency,"activity change, negative = inhibition"
Nc1ncnc2c1ncn2[C@@H]1O[C@H](C(=O)NC2CC2)[C@@H](O)[C@H]1O,inactive,
CCN(CC)CCCCN1c2ccccc2Oc2ccc(Cl)cc21,inactive,
COC1C(O)C(CO)OC1n1cnc2c(NC3CCCCC3)ncnc21 (stereo not drawn),inactive,
N[C@@]1(C(=O)O)CO[C@H]2[C@H](C(=O)O)[C@H]21,inactive,
CCCCCCCCCCCCC(O)C(=O)O (stereo not drawn),,10.2% [at 6.83 µM] (inactive)
NCCCCCc1cnc[nH]1,inactive,
COc1cccc(CCc2ccccc2OCC[C@@H]2C[C@@H](O)CN2C)c1,inactive,
O=S(=O)(c1cccc2cnccc12)N1CCNCC1,inactive,
CC1=C(/C=C/C(C)=C/C=C/C(C)=C\CO)C(C)(C)CCC1,inactive,
CCCCCCCCCCCCCCCCOC[C@H](COP(=O)([O-])OCC[N+](C)(C)C)OC(=O)NC,,0.721% [at 6.83 µM] (inactive)
N[C@@H](Cc1cc(CP(=O)(O)O)cc(-c2ccccc2Cl)c1)C(=O)O,inactive,
CC/C=C\C/C=C\C/C=C\CCCCCCCCCC(=O)O,,1.1% [at 6.83 µM] (inactive)
COc1ccc(CC(N)C(=O)NC2C(O)[C@H](n3cnc4c(N(C)C)ncnc43)O[C@@H]2CO)cc1 (stereo partly drawn),inactive,
CCCCC(C)(C)[C@H](O)/C=C/[C@H]1[C@H](O)CC(=O)[C@@H]1C/C=C\CCCC(=O)O,,5.54% [at 6.83 µM] (inactive)
COCCCCCCCCCCCC(=O)O,,13.2% [at 6.83 µM] (inactive)
C=NCc1cc2c(OC[C@@H](O)CNC(C)(C)C)cccc2[nH]1,inactive,
CCCCC/C=C\C\C=C/C=C/C=C/[C@@H](SCC(NC(C)=O)C(=O)O)[C@@H](O)CCCC(=O)O (stereo partly drawn),,13.7% [at 0.59 µM] (inactive)
CN(C)C/C=C(\c1ccc(Br)cc1)c1cccnc1,inactive,
CCOC(=O)c1c(C)[nH]c2ccc3c(c12)CN1CCc2cc(OC)ccc2[C@@H]1O3,inactive,
